Test results: PubChem BioAssay AID1159580 (chemical genetic matrix, 2015)
About 2,000 (36%) of roughly 5,500 compounds were called active. Another 18% or so got no clear call; they are omitted. No stated cut-off is given here; in the data, active means normalized growth mostly below about 0.91 (no sharp cut-off); inconclusive means no clear call, values can overlap the other calls; inactive means mostly above about 0.92. Some of the results follow.

Assay: chemical genetic growth profiling, strain panel (AID 1159580);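 further: tested at 20 µM; growth read once vehicle control cultures reached saturation at 30 °C; 1 = growth at the plate median or of vehicle wells; lower values mean less growth of the strain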
Settings: S. cerevisiae deletion strains, growth OD
[1] = locus YAR019C, strain CDC15, active compounds read low
[2] = locus YBL105C, strain PKC1, active compounds read low
[3] = locus YBR135W, strain CKS1, active compounds read low
[4] = locus YBR136W, strain MEC1, active compounds read low
[5] = locus YBR160W, strain CDC28, active compounds read low
[6] = locus YDL017W, strain CDC7, active compounds read low
[7] = locus YDL028C, strain MPS1, active compounds read low
[8] = locus YDL101C, strain DUN1, active compounds read low
[9] = locus YDL108W, strain KIN28, active compounds read low
[10] = locus YDL132W, strain cdc53, active compounds read low
[11] = locus YDL214C, strain PRR2, active compounds read low
[12] = locus YDR052C, strain DBF4, active compounds read low
[13] = locus YDR054C, strain cdc34, active compounds read low
[14] = locus YDR226W, strain ADK1, active compounds read low
[15] = locus YDR477W, strain SNF1, active compounds read low
[16] = locus YER123W, strain YCK3, active compounds read low
[17] = locus YER133W, strain GLC7, active compounds read low
[18] = locus YFL009W, strain cdc4, active compounds read low
[19] = locus YFL029C, strain CAK1, active compounds read low
[20] = locus YFR003C, strain YPI1, active compounds read low
[21] = locus YFR019W, strain FAB1, active compounds read low
[22] = locus YFR028C, strain CDC14, active compounds read low
[23] = locus YGR040W, strain KSS1, active compounds read low
[24] = locus YGR052W, strain FMP48, active compounds read low
[25] = locus YGR092W, strain DBF2, active compounds read low
[26] = locus YHR030C, strain SLT2, active compounds read low
[27] = locus YHR079C, strain IRE1, active compounds read low
[28] = locus YHR082C, strain KSP1, active compounds read low
[29] = locus YHR205W, strain SCH9, active compounds read low
[30] = locus YIL147C, strain SLN1, active compounds read low
[31] = locus YJL095W, strain BCK1, active compounds read low
[32] = locus YJL128C, strain PBS2, active compounds read low
[33] = locus YJL157C, strain FAR1, active compounds read low
[34] = locus YJR016C, strain ILV3, active compounds read low
[35] = locus YJR066W, strain TOR1 (second series), active compounds read low
[36] = locus YJR066W, strain TOR1, active compounds read low
[37] = locus YKL048C, strain ELM1, active compounds read low
[38] = locus YKL067W, strain YNK1, active compounds read low
[39] = locus YKL101W, strain HSL1, active compounds read low
[40] = locus YKL193C, strain SDS22, active compounds read low
[41] = locus YKL203C, strain TOR2, active compounds read low
[42] = locus YLR113W, strain HOG1, active compounds read low
[43] = locus YLR133W, strain CKI1, active compounds read low
[44] = locus YLR403W, strain SFP1, active compounds read low
[45] = locus YML070W, strain DAK1, active compounds read low
[46] = locus YMR001C, strain CDC5, active compounds read low
[47] = locus YMR205C, strain PFK2 (second series), active compounds read low
[48] = locus YMR277W, strain FCP1, active compounds read low
[49] = locus YNL006W, strain LST8, active compounds read low
[50] = locus YNL020C, strain ARK1, active compounds read low
[51] = locus YNL161W, strain CBK1, active compounds read low
[52] = locus YNL183C, strain NPR1, active compounds read low
[53] = locus YNL207W, strain RIO2, active compounds read low
[54] = locus YNL222W, strain SSU72, active compounds read low
[55] = locus YNL307C, strain MCK1 (second series), active compounds read low
[56] = locus YOL078W, strain AVO1, active compounds read low
[57] = locus YOL136C, strain PFK27, active compounds read low
[58] = locus YOR061W, strain CKA2, active compounds read low
[59] = locus YOR119C, strain RIO1, active compounds read low
[60] = locus YOR231W, strain MKK1, active compounds read low
[61] = locus YOR329C, strain SCD5, active compounds read low
[62] = locus YPL031C, strain PHO85, active compounds read low
[63] = locus YPL153C, strain RAD53, active compounds read low
[64] = locus YPL204W, strain HRR25, active compounds read low
[65] = locus YPL209C, strain IPL1, active compounds read low
[66] = locus YPL256C, strain CLN2, active compounds read low
[67] = locus YPR025C, strain CCL1, active compounds read low
[68] = locus YPR106W, strain ISR1, active compounds read low
[69] = locus YPR111W, strain DBF20, active compounds read low
[70] = strain NNK1, active compounds read low
[71] = strain TSCII, active compounds read low

Measured: normalized growth

CC(=O)Oc1ccc2c(=O)c(Oc3ccc(Cl)cc3)c(C)oc2c1
inactive: [1] 0.969 | [2] 0.964 | [3] 0.968 | [4] 0.954 | [5] 0.962 | [6] 0.963 | [7] 0.956 | [8] 0.951 | [9] 0.958 | [10] 0.96 | [11] 0.938 | [12] 0.959 | [13] 0.96 | [14] 0.957 | [15] 0.945 | [16] 0.918 | [17] 0.939 | [18] 0.97 | [19] 0.964 | [20] 0.968 | [21] 0.979 | [22] 0.963 | [23] 0.953 | [24] 0.887 | [25] 0.692 | [27] 0.897 | [28] 0.917 | [29] 0.776 | [30] 0.947 | [31] 0.7 | [32] 0.923 | [33] 0.973 | [34] 0.964 | [35] 0.953 | [36] 0.896 | [37] 0.933 | [38] 0.94 | [39] 0.908 | [40] 0.953 | [41] 0.968 | [43] 0.952 | [44] 0.887 | [45] 0.921 | [46] 0.961 | [47] 0.935 | [48] 0.969 | [49] 0.985 | [50] 0.952 | [51] 0.965 | [52] 0.875 | [53] 0.953 | [54] 0.97 | [55] 0.808 | [56] 0.95 | [57] 0.933 | [58] 0.959 | [59] 0.995 | [60] 0.834 | [61] 0.961 | [62] 0.935 | [63] 0.954 | [64] 0.943 | [65] 0.96 | [66] 0.909 | [67] 0.965 | [68] 0.955 | [69] 0.941 | [70] 0.94 | [71] 0.964
active: [26] 0.802 | [42] 0.768

FC(F)(F)c1ccc(C2Sc3ccccc3N=C3c4ccccc4CC32)cc1 (configuration not stated)
inactive: [1] 1.01 | [2] 1.03 | [3] 1.01 | [4] 1 | [5] 1.02 | [6] 1.01 | [7] 0.996 | [8] 1 | [9] 0.994 | [10] 1.02 | [11] 1.02 | [12] 1.01 | [13] 1.02 | [14] 0.996 | [15] 1.03 | [16] 0.96 | [17] 1 | [18] 1.01 | [19] 1 | [20] 1.02 | [21] 0.985 | [22] 1.01 | [23] 1.02 | [24] 1.04 | [25] 0.979 | [26] 0.97 | [27] 1.01 | [28] 1.01 | [29] 0.953 | [30] 1 | [31] 0.985 | [32] 0.973 | [33] 1.02 | [34] 1.02 | [35] 0.999 | [36] 0.993 | [37] 0.984 | [38] 1 | [39] 1.04 | [40] 1.01 | [41] 1.1 | [42] 0.87 | [43] 0.987 | [44] 0.991 | [45] 0.981 | [46] 1.02 | [47] 0.995 | [48] 1.02 | [49] 1 | [50] 1.01 | [51] 1.03 | [52] 0.969 | [53] 1.02 | [54] 1.01 | [55] 0.937 | [56] 0.998 | [57] 0.993 | [58] 0.993 | [59] 1.02 | [60] 1 | [61] 1.03 | [62] 1.06 | [63] 1.03 | [64] 1.01 | [65] 1.02 | [66] 0.951 | [67] 1.02 | [68] 0.996 | [69] 0.985 | [70] 1.01 | [71] 1.02
